Measurements published in PubChem BioAssay AID1851 (National Center for Advancing Translational Sciences (NCATS), 2009).
Screen size: about 16,000 compounds; about 5,100 (32%) were called active. Roughly 25% stayed inconclusive and do not appear here. Calls follow the shape of the dose curve; as a rule, active = well fitted curve in the direction sought with a large enough effect; inconclusive = small, poorly fitted or top-dose-only effect, or effect the other way; inactive = no such curve, though single readings can be large or run the other way. The list shows a part of the results.

What follows are compounds tested against Cytochrome P450 3A4 (Homo sapiens) (UniProt P08684) (assay: Cytochrome panel assay with activity outcomes). Details: recombinant CYP, pro-luciferin dealkylation, luminescence, p450-cyp3a4; series mostly up to 57.1 µM; activity, negative = inhibition: at the top concentration.
Experimental: The P450 gene superfamily is involved in the metabolism and clearance of xenobiotics. This assay used various human CYP P450 isozymes to measure the dealkylation of various pro-luciferin substrates to luciferin. The luciferin is then measured by luminescence after the addition of a luciferase detection reagent. Pro-luciferin substrate concentration in the assay was equal to its KM for its CYP P450 isozyme. Inhibitors and some substrates limit the production of luciferin, and decrease measured luminescence.
NCGC Assay Protocol Summary:
1, Reagent, 2 uL, Isozyme and Pro-Luciferin
2, Library compounds, 23 nl, 40 uM to 0.24 nM dilution series
3, Controls, 23 nl, Isozyme specific inhibitor
4, Reagent, 2 uL, NADPH regeneration solution
5, Incubation time, 60 min, Isozyme specific temperature
6, Reagent, 4ul, Detection reagent
7, Incubation time, 20 min, Isozyme specific temperature
8, Detection, 1 sec, ViewLux luminescent read
The luciferase-based P450-GloTM Screening Systems were obtained from Promega (Madison, WI) for CYP 1A2 (V9770), CYP 2C9 (V9790), CYP2 C19 (V9880), CYP 2D6 (V9890), and CYP 3A4 Luciferin-PPXE (V9910) and were adapted for 1,536-well microplates and an automated protocol. The control compounds furafylline for 1A2 (F124), sulfaphenazole for CYP 2C9 (S0758), ketoconazole for CYP 2C19 (K1003), quinidine for 2D6 (Q3625), and ketoconazole for 3A4 (K1003) were purchased from Sigma Aldrich (St. Louis, MO). Recombinant P450 enzymes were obtained from baculovirus constructs expressed in insect cells (BD/Gentest).
Medium-binding white solid Kalypsys plates used. Mixtures kept on ice. 1A2: 10 nM 1A2, 100 uM Luc-ME, 100 mM KPO4; 2C9: 10 nM 2C9, 100 uM Luc-H, 25 mM KPO4; 2C19: 5 nM 2C19, 10 uM Luc-H EGE, 50 mM KPO4; 2D6: 5 nM 2D6, 30 uM Luc-ME EGE, 100 mM KPO4; 3A4: 10 nM, 25 uM Luc-PPXE. All amounts are reflected in their final concentration, working concentration is 2x.
NADPH regeneration solution: 1.3 mM NADP+, 3.3 mM glucose-6-phosphate, 3.3 mM MgCl2, 0.4 U/mL glucose-6-phosphate dehydrogenase for all isozymes, 200 mM KPO4 for 3A4. Mixture prepared at RT but kept on ice during automated run.
RT incubation in auxilliary plate hotel for 1A2, 2D6, and 3A4; 37C for 2C9 and 2C19.
Keywords: P450, CYP1A2, CYP2C19, CYP2C9, CYP2D6, CYP3A4, Luciferase, MLSMR, MLSCN, NIH Roadmap, qHTS, NCGC
% is scaled to controls: 0 for no effect and ±100 for the full control effect.

Chain of Cytochrome P450 3A4 (Homo sapiens) (P08684 whole entry, looked up): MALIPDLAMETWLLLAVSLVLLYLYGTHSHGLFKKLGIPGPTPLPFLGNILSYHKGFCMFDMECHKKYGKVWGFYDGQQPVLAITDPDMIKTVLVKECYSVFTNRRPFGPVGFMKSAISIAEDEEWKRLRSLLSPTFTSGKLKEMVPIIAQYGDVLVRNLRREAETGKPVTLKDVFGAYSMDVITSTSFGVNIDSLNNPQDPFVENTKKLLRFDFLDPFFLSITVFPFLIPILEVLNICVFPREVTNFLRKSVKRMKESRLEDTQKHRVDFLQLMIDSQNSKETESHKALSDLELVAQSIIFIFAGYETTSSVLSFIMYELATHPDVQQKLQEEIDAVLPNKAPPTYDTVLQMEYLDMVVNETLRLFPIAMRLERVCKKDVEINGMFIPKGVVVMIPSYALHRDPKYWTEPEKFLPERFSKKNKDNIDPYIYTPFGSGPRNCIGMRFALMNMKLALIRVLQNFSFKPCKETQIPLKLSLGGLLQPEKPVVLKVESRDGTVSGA

SMILES | AC50 | activity, negative = inhibition
O=C(c1coc(=O)c2ccccc12)N1CCN(Cc2ccccc2)CC1 | – | -29.5% (inactive)
COc1ccccc1CCn1c(=O)c(-c2cccc(F)c2)nc2cncnc21 | 3.16 µM (active) | –
CCn1nc(C(=O)Nc2ccccc2C)c(Cl)c1Cl | – | -3.65% (inactive)
Cc1nonc1NC(=O)OCCN1CCOC1=O | – | 1.72% (inactive)
Cc1noc(C)c1-c1ccc2ncnc(N3CCOCC3)c2c1 | 31.6 µM (active) | –
COc1ccc(OC)c(NC(=O)CSCc2cnn(-c3ccccc3)c2-n2cccc2)c1 | 10 µM (active) | –
CCOc1ccccc1OCCOc1ccc(F)cc1 | – | -15% (inactive)
CN(NC(=O)NN)c1ncc(C(F)(F)F)cc1Cl | 14.1 µM (active) | –
COc1ccc(-n2c(C)cc(C=O)c2C)cc1Cl | – | 6.7% [at 2.29 µM] (inactive)
C=CCN1C(=NC(=O)CC)SC2CS(=O)(=O)CC21 (stereo unspecified) | – | -11.1% (inactive)
O=c1c2ccccc2nnn1CSc1nnc(COc2ccc(Cl)cc2)n1Cc1ccco1 | 12.6 µM (active) | –
Cc1noc(COc2ccc(OCc3nc(C)no3)cc2)n1 | – | -5.47% (inactive)
Cc1cc(C)c(C#N)c(Oc2ccccc2)n1 | – | -18.2% [at 11.4 µM] (inactive)
CCCNC(=O)OC[C@@H]1O[C@H](CCO/N=C(\C)CCN2CCc3nc(-c4ccccc4)c(-c4ccccc4)cc3C2)C=C[C@@H]1Oc1ccc(OC)cc1 | 3.16 µM (active) | –
CCCCCOc1ccc(NC(=O)C(=O)NCCC2=CCCCC2)cc1 | – | 3.45% (inactive)
O=C(Nc1nnc(SCc2c(Cl)cccc2Cl)s1)C1CCCO1 (stereo unspecified) | 12.6 µM (active) | –
FC(F)(F)c1ccc(N2CCOCC2)c(Nc2nc3ccccc3n3cnnc23)c1 | 22.4 µM (active) | –
Cc1ccc(NC(=S)NC(=O)c2c(-c3ccccc3Cl)noc2C)cc1 | 14.1 µM (active) | –
CCCCOc1ccc(OC(=O)c2cccnc2)cc1 | – | -18.3% (inactive)
COc1ccccc1NC(=O)CN1CCN(C2c3ccccc3-c3ccccc32)CC1 | 12.6 µM (active) | –
CS(=O)(=O)Nc1cccc(-c2cncnc2NCc2cccs2)c1 | 0.398 µM (active) | –
CCCCS(=O)(=O)NC1=NCN(Cc2ccco2)CN1 | – | -13.9% (inactive)
Cc1ccc(Nc2ccc(-n3ccnc3)nn2)cc1C | 0.0794 µM (active) | –
CC(=O)NCCNc1ncnc2ccc(-c3ccc(C(=O)N(C)C)cc3)cc12 | – | -20% (inactive)
C/C(CCN1CCCc2nc(C)c(C)cc21)=N\O[C@@H](C)CN1CCCCc2nc(C)c(C)cc21 | 3.98 µM (active) | –
Cc1c(C(=O)NN2CCOCC2)nn(-c2ccc(Cl)cc2Cl)c1-c1ccc(I)cc1 | – | -26.3% (inactive)

SMILES | AC50 | activity, negative = inhibition
NS(=O)(=O)c1ccc(CCNC(=O)C2CCCN2C(=O)OCc2ccccc2)cc1 (stereo unspecified) | 12.6 µM (active) | –
Cc1ccc(SCCNC(=O)c2ccc(C)c(S(=O)(=O)Nc3ccccc3C)c2)cc1 | 0.631 µM (active) | –
COc1ccc(NC(=O)CSc2nc3ccccc3c(=O)n2CCC(=O)N2CCCCC2)cc1 | 2 µM (active) | –
O=C(N/N=C/C1CCCCC1)c1ccccn1 | – | -7.05% [at 11.4 µM] (inactive)
Cc1cccc([C@@H]2CN(C)CCc3c2cc(O)c(O)c3Cl)c1 | inactive | –
CNC(=S)NNC(=O)COc1ccccc1C | – | -15% (inactive)
[O-][N+]1(CC[N+]2([O-])CCCCC2)CCCCC1 | – | -11.4% [at 11.4 µM] (inactive)
CCC1(O)c2ccccc2-c2ncccc21 (stereo unspecified) | – | -21% (inactive)
CCCC(=O)Nc1nc(C(=O)OCC)cs1 | – | -13.8% (inactive)
CO/N=C(/CNC(=O)c1cccc(Cl)c1)c1ccc(Cl)cc1 | – | -6.99% [at 2.29 µM] (inactive)
CCCS(=O)(=O)N1CCCC(C(=O)NCCCN2CCN(c3ccc(F)cc3)CC2)C1 (stereo unspecified) | – | 14.9% [at 2.29 µM] (inactive)
COc1ccc(-c2oc3ccccc3c(=O)c2OC(=O)c2ccc(C)cc2)cc1 | – | 2.5% (inactive)
COc1ccc2cc3cc(C(=O)NCCCN4CCOCC4)oc3nc2c1 | 10 µM (active) | –
CCOC(=O)C1CCN(C(=O)C2CCN(S(=O)(=O)N3CCCC3)CC2)CC1 | – | 6.47% (inactive)
CC(=O)Nc1ccc(S(=O)(=O)NCCc2ccc(F)cc2)cc1 | – | -13.3% [at 2.29 µM] (inactive)
CC(=O)N[C@@H]1CONC1=O | – | -3.29% [at 11.4 µM] (inactive)
c1csc(CNc2ccnc(-c3ccoc3)n2)c1 | 7.94 µM (active) | –
CCCc1nnc(NC(=O)CCC(=O)NCc2ccccc2OC)s1 | – | 2.33% [at 2.29 µM] (inactive)
S=C(NCc1ccco1)N1CCN(Cc2ccco2)CC1 | – | -5.09% [at 2.29 µM] (inactive)
COCCNC(=O)c1ccc2c(c1)ncn2-c1ccc(F)c(F)c1 | – | -10.9% (inactive)
O=C1c2cccc3c(Nc4ccccc4Cl)c([N+](=O)[O-])cc(c23)C(=O)N1CCO | 14.1 µM (active) | –
CCCCc1c2ccccc2nc2[nH]c3ccccc3c12 | 15.8 µM (active) | –
Cc1cc(-c2ccc(/C=N/n3cnnc3)o2)c([N+](=O)[O-])cc1C | – | 16.7% (inactive)
COC(=O)C1CCN(CC(=O)Nc2sc3c(c2C#N)CCC3)CC1 | – | -27.9% (inactive)
O=C(N/N=C/c1ccc2c(c1)OCO2)/C(=C/c1ccc2c(c1)OCO2)NC(=O)c1ccccc1 | 1.12 µM (active) | –
CCOc1cc(CNCCCN2CCOCC2)cc(Br)c1OCC(=O)Nc1cccc(C(F)(F)F)c1 | 4.47 µM (active) | –

SMILES | AC50 | activity, negative = inhibition
COC(=O)C1=C(NC(=O)c2cccs2)CCS1 | 15.8 µM (active) | –
CCc1ccc(C(C(=O)NCc2ccc(OC)cc2)N(CCOC)C(=O)Cc2cccs2)cc1 (stereo unspecified) | 1 µM (active) | –
C[C@@H]1NCC[C@H](CC(=O)O)[C@H]1CC(=O)O | – | 0.412% [at 11.4 µM] (inactive)
CCCCNC(=O)NC1C(NC(=O)NCCCC)N(C)C(=O)N1C (stereo unspecified) | – | -6.75% (inactive)
c1ccc2c(c1)nnn2CN1CCOCC1 | – | -7.23% [at 11.4 µM] (inactive)
N#CCCn1c(=O)cnc2cnc(N3CCOCC3)nc21 | – | -3.94% (inactive)
Oc1ccccc1C(Sc1nc2ccccc2s1)Sc1nc2ccccc2s1 | – | -6.59% [at 11.4 µM] (inactive)
Cc1noc(C)c1-c1nccc(N2CCN(C)CC2)n1 | – | 1% (inactive)
COc1cc(/C=N/O)cc(Br)c1OCc1ccc(Cl)cc1 | 15.8 µM (active) | –
CS(=O)(=O)Nc1cccc(-c2ccc3ncnc(Nc4ccccc4)c3c2)c1 | 10 µM (active) | –
CCn1c(CCNC(=O)c2ccccc2Cl)n[nH]c1=S | – | -19.4% (inactive)
O=C(O)/C(=C/c1c(C(=O)O)[nH]c2cc(Cl)cc(Cl)c12)c1ccccc1 | – | -1.29% (inactive)
Cc1c(NC(=O)C2CCN(S(=O)(=O)c3ccc(Cl)cc3)CC2)c(=O)n(-c2ccccc2)n1C | 7.94 µM (active) | –
CCCCn1c(SCC(=O)Nc2nccs2)nc2ccccc2c1=O | 3.16 µM (active) | –
Cc1nc2cnc(Oc3ccccc3)nc2n(C)c1=O | – | -6.94% (inactive)
CCCNC(=O)OC[C@@H]1O[C@H](CCO/N=C(\C)CCN2CCCCc3nc(C)c(C)cc32)C=C[C@@H]1Oc1ccc(OC)cc1 | 3.16 µM (active) | –
Cc1ccccc1NC(=O)CSc1nc(N2CCCCC2)nc(N2CCCCC2)n1 | 2 µM (active) | –
COc1cc(C(=O)Nc2nc3ccc4nc(C)sc4c3s2)cc(OC)c1OC | – | -6.95% (inactive)
COc1cc2c(cc1NC(=O)c1cc(-c3cccnc3)nc3ccc(C)cc13)oc1ccccc12 | 3.98 µM (active) | –
CC(C)(C)c1ccc(C(=O)N2CCC(C(=O)NCCC3=CCCCC3)CC2)cc1 | – | -5.78% [at 2.29 µM] (inactive)
Cc1ccc(NC(=O)CCN2C(=O)c3ccncc3C2=O)cc1 | 8.91 µM (active) | –
Cc1ccccc1Oc1ncnc2sccc12 | – | -7.77% (inactive)
Cc1[nH]n(C(C)(C)C)c(=O)c1Sc1ccccc1 | – | 28.8% (inactive)
COC(=O)CNC(=O)CCCCC(=O)NCC(=O)OC | – | 2.89% (inactive)
O=c1c(-c2cc(F)cc(F)c2)nc2cnc(Oc3ccccc3)nc2n1C1CC1 | – | -14% (inactive)
C[N+]1(NCC[N@@+]2(C)CCc3ccccc3C2)CCCCC1 | – | 0.246% [at 11.4 µM] (inactive)

SMILES | AC50 | activity, negative = inhibition
CCCNC1CCS(=O)(=O)C1 (stereo unspecified) | – | -7.29% (inactive)
CCCCOC(=O)C1=C(C)Nc2ncnn2C1c1cc(OC)ccc1OC (stereo unspecified) | 7.08 µM (active) | –
N#Cc1c(NC(=O)C2CC(c3ccccc3Cl)=NO2)sc2c1CCC2 (stereo unspecified) | 5.01 µM (active) | –
COc1ccc(-n2c(=O)c(-c3cccc(F)c3)nc3cncnc32)cc1 | 20 µM (active) | –
C=CCOc1c(Br)cc(CNc2ccc(NC(=O)C(C)C)c(OC)c2)cc1OC | 3.55 µM (active) | –
CCOC(=O)c1sc2nc(CC(=O)OC)nc(NCc3ccc(F)cc3)c2c1C | 4.47 µM (active) | –
c1ccc2c(CN3CCN(Cc4c[nH]c5ccccc45)CC3)c[nH]c2c1 | – | -20.1% [at 11.4 µM] (inactive)
Nc1ncnc2c([C@@H]3O[C@@H](CO)[C@H](O)[C@@H]3O)nsc12 | – | -0.156% [at 11.4 µM] (inactive)
CCn1cnc2sc(C(=O)N3CCN(c4ccc(OC)cc4)CC3)c(C)c2c1=O | 12.6 µM (active) | –
C[C@H](C[C@H](N)C(=O)O)C(=O)O | – | -6.08% (inactive)
COc1ccccc1-c1nccc(NCc2cccnc2)n1 | 2.51 µM (active) | –
CS(=O)(=O)N1CCC2(CC1)CN(c1ccc(-c3ccccc3)cc1)C2 | – | -13.5% (inactive)
CNc1ncnc2c1ncn2[C@@H]1O[C@H](CO)[C@@H](O)[C@@H]1O | – | 10% [at 25.6 µM] (inactive)
CCOC(=O)N/N=C/c1ccc(F)cc1 | – | 2.36% (inactive)
Cc1nc2cncnc2n(Cc2ccccc2)c1=O | – | 0.371% (inactive)
Cc1sc2nc(SCC(=O)C(C)(C)C)n(Cc3ccco3)c(=O)c2c1C | 11.2 µM (active) | –
COC(=O)C1=C(N)N(c2ccccc2C(F)(F)F)C2=C(C(=O)CCC2)C1c1ccc2c(c1)OCO2 (stereo unspecified) | 0.316 µM (active) | –
CCC(C)(C(=O)NC1CCCC1)N(C(=O)c1ccccn1)c1ccccc1 (stereo unspecified) | 5.01 µM (active) | –
O/N=C/c1cc(Cl)ccc1OCc1cccc2ccccc12 | 7.94 µM (active) | –
COC(=O)CSc1nnc(CNc2ccc(Cl)cc2)n1-c1ccccc1 | 12.6 µM (active) | –
O=C(c1ccccc1)N1CCSC1=S | – | -18.4% (inactive)
COc1c(NC(C)=O)c2ccccc2c2ccccc12 | – | -28.7% [at 11.4 µM] (inactive)
CCN(CC)S(=O)(=O)c1ccc(C(=O)Nc2ncn(Cc3ccccc3)n2)cc1 | – | -5.91% (inactive)
